Reference: PubChem BioAssay
Values without a mark were called inactive. Calls of active or inactive are those of the source.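 The calls were made as follows: active = inhibition at or above 50% relative to wild type and mutant plate controls; inactive = inhibition below 50%.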

Assay: loss of swimming-algae plug formation – whole organism, Chlamydomonas reinhardtii, WT vs cilia-less mutant, absorbance, 96-well, primary screen (AID 463189);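 also: 0% = wild type cc124 cells in DMSO and 100% = ciliumless bld1 mutant cells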
Conditions: Chlamydomonas reinhardtii gravitaxis, OD600 absorbance, 2 days; at 10 µM; hits give high values
In the case of `OCc1ccc(-c2nn(Cc3ccccc3)c3ccccc23)o1`, the inhibition is reported as 3.81%. `CNC(=O)[C@H]1O[C@@H](n2cnc3c(NCc4ccc(I)cc4)nc(Cl)nc32)[C@H](O)[C@@H]1O` showed an inhibition of 0.705%. For `C#CC(N)CCC(=O)O` (stereo not given), the inhibition was -0.038%. For `CC1(C)C(=O)N(CCN2CCC(C(=O)c3ccc(F)cc3)CC2)c2ccccc21`, the inhibition was 5.57%. Work on `N#C/C(=C\c1ccc(O)c(O)c1)C(=O)Nc1ccccc1` yielded an inhibition of 5.13%. For `COc1cc2c(c(OC)c1OC)-c1ccc(OC)c(=O)cc1[C@@H](NC(C)=O)CC2`, the inhibition was 4.38%. For `COC(=O)C(N)Cc1ccc(Cl)cc1` (stereo not given), the inhibition was -0.698%. Work on `CSc1nc(N)c2ncn([C@@H]3O[C@H](COP(=O)(O)OP(=O)(O)OP(=O)(O)O)[C@H](O)C3O)c2n1` (stereo not given in full) yielded an inhibition of -3.46%. With `Nc1nc(Cl)nc2c1ncn2[C@@H]1O[C@H](COP(=O)(O)OP(=O)(O)OP(=O)(O)O)[C@H](O)C1O` (stereo not given in full) the inhibition was 0.076%. In the case of `CC(C)(C)NCC(O)COc1cccc2[nH]c(=O)[nH]c12` (stereo not given), the inhibition is reported as 3.61%. Work on `C1CCC(N=C(NC23CC4CC(CC(C4)C2)C3)N2CCOCC2)CC1` yielded an inhibition of 2.95%. `COc1ccccc1N1CCN(CCN(C(=O)c2ccc(I)cc2)c2ccccn2)CC1` showed an inhibition of -3.47%. In the case of `CCN1CCc2nc(N)oc2CC1`, the inhibition is reported as 6.74%. Molecule `NCCS(=O)O` has an inhibition of 4.12%. In the case of `O=C(O)c1ccccc1Nc1cccc(OCc2ccc3ccccc3n2)c1`, the inhibition is reported as 8.8%. For `O=C(O)C1=CCCN(CCON=C(c2ccccc2)c2ccccc2)C1`, the inhibition was -1.19%. Molecule `NC(N)=NCCC[C@H](N)C(=O)O` has an inhibition of -8.92%. `Cc1nc2c([nH]1)c(=O)n(C)c(=O)n2Cc1ccco1` showed an inhibition of 0.516%. In the case of `Cn1cc(C(=O)OCC2CCN(CCNS(C)(=O)=O)CC2)c2ccccc21`, the inhibition is reported as 6.02%. Work on `NC(=NCc1ccc(Cl)c(Cl)c1)NC(=O)c1nc(Cl)c(N)nc1N` yielded an inhibition of 7.67%. For `COc1cc2c(CCNC(C)=O)c[nH]c2cc1Cl`, the inhibition was 4.11%. With `CN(C)C(=O)/N=N/C(=O)N(C)C` the inhibition was -5.45%. In the case of `COC(=O)[C@@H]1[C@H]2C[C@H]3c4[nH]c5ccccc5c4CCN3C[C@@H]2CC[C@@H]1O`, the inhibition is reported as 8.68%. Work on `CCCCCCCCCCCCCCCC(=O)NCCO` yielded an inhibition of 8.85%. In the case of `Cc1nc(N=Nc2ccc(C(=O)O)cc2)c(COP(=O)(O)O)c(C=O)c1O`, the inhibition is reported as 8.14%. For `N.N.N.N.N.N.N.N.N.N.N.N.N.N.O.O.[Cl-].[Cl-].[Cl-].[Cl-].[Cl-].[Cl-].[Ru+4].[Ru+5].[Ru+5]`, the inhibition was 97.5% (active). `Cc1cccc(/C=C/c2ccccc2)n1` showed an inhibition of 27.5%. Molecule `COc1cc2nc(N3CC=[N+](C(=O)c4ccco4)CC3)nc(N)c2cc1OC` has an inhibition of 6.38%. Molecule `O=S(=O)(c1cccc2c(I)cccc12)N1CCCNCC1` has an inhibition of -1.51%. Work on `C=CCN1CCc2c(cc(O)c(O)c2Cl)C(c2ccccc2)C1` (stereo not given) yielded an inhibition of -7.02%. With `CN(C)c1nc(N)c(C(=O)N=C(N)N)nc1Cl` the inhibition was 1.32%. In the case of `COc1ccccc1N1CCN(CCN(C(=O)C2CCCCC2)c2ccccn2)CC1`, the inhibition is reported as 9.85%. With `CN(C)C/C=C(/c1ccc(Br)cc1)c1cccnc1` the inhibition was 108% (active). For `C=CC(N)CCC(=O)O` (stereo not given), the inhibition was -6.67%. `CSc1nc(N)c2ncn([C@@H]3O[C@H](COP(=O)(O)OP(=O)(O)O)[C@H](O)C3O)c2n1` (stereo not given in full) gave an inhibition of 6.63%. For `CCCC[C@@]1(C2CCCC2)Cc2cc(OCC(=O)O)c(Cl)c(Cl)c2C1=O`, the inhibition was 4.57%. For `O=C(O)CCCCCCCC(=O)O`, the inhibition was 5.5%. For `Cn1ccc2cc3c(cc21)CCN3C(=O)Nc1cccnc1`, the inhibition was 9.75%. `Cn1c(=O)c2c(nc(/C=C/c3cccc(Cl)c3)n2C)n(C)c1=O` gave an inhibition of 18.1%. Work on `N[C@@H](Cc1ccc(O)c(O)c1)C(=O)O` yielded an inhibition of 2.49%.
